# The list is not random: actives were taken first. Their share in the collection is about 2.8%.
# ERa SRC1 inh – ER-alpha (human) coactivator binding inhibition; TR-FRET ER-alpha LBD / SRC-1 peptide, estradiol-bound; inhibition, % at 25.6 µM; hit rate 1.7% among 86,000; AID 629; in the data active = inhibition above about 50%;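 also: 0% = receptor plus peptide control and 100% = peptide only without receptor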
# MRP resist rev – reverses drug resistance mediated by MRP. H69AR cells + 2 uM doxorubicin, CellTiter-Glo, 72 h. differential viability (reversal), % at 10 µM. hit rate 0.04% among 85,000. AID 602;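 active = viability drop by adding the cancer drug above about 55%, with treated viability meeting a 40% cutoff, limit read from the data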;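 also: viability without doxorubicin minus viability with 2 µM doxorubicin for each compound; larger differential means the compound sensitizes cells more to doxorubicin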
# ERa SRC1 pot – enhances coactivator binding to human estrogen receptor alpha. hit rate 1.3% among 86,000. TR-FRET ERalpha-LBD/SRC-Cy5 coactivator binding, 2 h; 100 = basal binding, no effect. AID 639. coactivator binding (% of control), % at 25.6 µM. P03372; in the data active = activity above about 200%;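 also: binding measured in presence of low estradiol as agonist stimulus; 0% = peptide alone without receptor and 100% = receptor with peptide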
# ERb SRC1 inh – blocks coactivator binding to human estrogen receptor beta | Q92731 | TR-FRET ER-beta LBD / SRC1-Cy5 peptide binding; receptor agonist-loaded with 1 µM estradiol | inhibition, % at 25.6 µM | hit rate 1.3% among 86,000 | AID 633;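 active = compounds whose percent inhibition of the receptor-coactivator binding signal exceeds about 50% in the single-dose screen, limit read from the data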;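 also: 0% = receptor plus peptide wells without compound and 100% = peptide-only wells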
# Target sequence (Q92731 whole entry, looked up, the tested form may be a part): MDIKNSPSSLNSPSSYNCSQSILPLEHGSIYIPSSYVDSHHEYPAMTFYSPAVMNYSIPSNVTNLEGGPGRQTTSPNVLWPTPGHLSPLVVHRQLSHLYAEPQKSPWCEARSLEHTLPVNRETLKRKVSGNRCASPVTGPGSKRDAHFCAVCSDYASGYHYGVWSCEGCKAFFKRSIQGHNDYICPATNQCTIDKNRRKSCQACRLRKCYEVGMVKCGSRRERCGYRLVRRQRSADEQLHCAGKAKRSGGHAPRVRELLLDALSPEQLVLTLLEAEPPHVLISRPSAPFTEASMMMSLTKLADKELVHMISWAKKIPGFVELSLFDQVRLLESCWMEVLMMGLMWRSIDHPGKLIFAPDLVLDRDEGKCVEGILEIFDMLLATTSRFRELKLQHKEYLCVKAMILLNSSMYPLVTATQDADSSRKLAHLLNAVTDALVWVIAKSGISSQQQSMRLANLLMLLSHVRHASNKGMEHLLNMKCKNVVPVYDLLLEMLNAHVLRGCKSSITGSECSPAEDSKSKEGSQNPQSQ
# MRP-1 activ – activators of MRP-1; H69AR cells + doxorubicin, viability rescue, CellTiter-Glo; viability increase, % at 10 µM; hit rate 0.61% among 140,000;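 active = viability gain under doxorubicin at or above a set limit, the compound median plus 3 SD, cut at about 4.7% in these data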;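 also: MRP-1 overexpressing cells given doxorubicin 25 µM after compound pretreatment; 18-22 h compound pretreatment then 72 h with doxorubicin before readout; 0% = doxorubicin-only wells and 100% = vehicle-treated cells without doxorubicin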
# Smad3 FoxH1 inh – blocks human Smad3 binding to FoxH1 peptide; TR-FRET Smad3/Dy647-FoxH1 peptide binding, europium anti-His; inhibition, % at 25 µM; hit rate 0.29% among 88,000; AID 630;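 active = compounds that reduce the energy-transfer binding signal between the protein and its labelled peptide by more than half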;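 also: 0% = Smad3 plus labelled peptide maximal FRET and 100% = peptide-only background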
# * hit, by the source's call; x = no result shown; [ ] = remark or other dose.
SMILES,ERa SRC1 inh,MRP resist rev,ERa SRC1 pot,ERb SRC1 inh,MRP-1 activ,Smad3 FoxH1 inh
CCCCCn1nc(C)c2c(C)cc(=O)[nH]c21,12.8,12.3,92.6,-7.8,-2.2,10.6
COc1ccc(-c2c3c(nc4sc(C(=O)Nc5ccccc5)c(N)c24)CCC3)cc1,68.4*[fluorescence artefact?],-5.5,185.2,24.0,x,6.0
OCCN(CO)CO,x,x,x,x,x,-7.4
Cc1nn(C(=O)c2ccco2)c(C)c1CN1C(=O)c2ccccc2C1=O,27.8,-4.3,200.3*[fluorescence artefact?],8.2,-0.6,1.2
CC1=N[C@@](C)(COC(=O)[C@]2(C)N[C@](C)(CO)CO2)COC1=O,x,x,x,x,x,-1.4
Cc1ccc2oc(=O)c3cnn(CC(=O)N4CCCc5ccccc54)c3c2c1,-7.7,-1.6,265.4*[fluorescence artefact?],-8.0,0.3,-8.0
CC(=O)Nc1ccc(NC(=O)C2CCCN(c3ncccn3)C2)cc1 (stereo not given),-9.0,3.2,88.4,-2.9,0.2,-7.5
CC(C)=N[C@H](C(=O)O)C(C)(C)S,x,x,x,x,x,19.9
CC1N(C)c2cccc3cccc(c23)N1C,50.9*[fluorescence artefact?],-8.9,51.1,83.3*[fluorescence artefact?],-4.1,-4.4
O=C(CSc1nnc(-c2cccs2)n1-c1cccc(Cl)c1)c1cccc2c1OCCO2,11.4,13.7,258.6*,9.4,-1.5,-13.2
NC(=S)SCCC(=O)O,x,x,x,x,x,10.5

# Screens as filed in PubChem BioAssay.
